Data on twelve compounds can be found in PubChem BioAssay.

Assay [1] can be described thus: HepG2 liver cancer cell viability effects, profiling panel, resazurin fluorescence, 24 h, PK04 Diversity Set (AID 1172). Note: test concentration not given here. Particulars: higher = more signal. A general note: Resazurin is reduced to fluorescent resorufin, in cell work by metabolically active cells.
Assay [2] is described as follows: basal S. cerevisiae growth modulation, no modifier, primary screen, OD600, strain BY4716, 24 h, basal condition (AID 1173). The note with it: OD600, 24 h, higher = more signal, called active from +8 up or from −8 down.
Assay [3] is described as follows: MM1S myeloma cell viability, profiling panel, resazurin fluorescence, basal, 24 h, PK04 Diversity Set (AID 1174).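 Note: MM1S multiple myeloma cell line; test concentration not given here.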 Particulars: higher = more signal, called active from +8 up or from −8 down.
Assay [4] has as its target Dihydroorotate dehydrogenase (quinone), mitochondrial (Plasmodium falciparum (isolate 3D7)) (UniProt Q08210). Description: PfDHODH enzyme inhibitors, primary screen, biochemical, C-terminal His tag, absorbance 600 nm (AID 1175).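 Note: recombinant parasite enzyme with a five histidine tag at its C terminus; test concentration not given here.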 The note with it: DCIP absorbance 600 nm, higher = more signal, called active from +8 up or from −8 down.
Assay [5] is described as follows: P. aeruginosa biofilm formation inhibitors, primary screen, strain PAO1, LB-PBS medium, absorbance 600 nm (AID 1176). Note: test concentration not given here. Particulars: P. aeruginosa PAO1 growth/biofilm, A600, 12 h; higher = more signal.
Assay [6] in a line: S. cerevisiae RM11-1a growth modifiers, primary screen, strain RM11-1a, OD600, basal, 24 h (AID 1177).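 Note: cultures grown under basal conditions with no added stressor; test concentration not given here.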 Particulars: OD600, 24 h, higher = more signal, called active from +8 up or from −8 down.
Assay [7] in a line: E. coli acrAB mutant growth effects, primary screen, E. coli filamentation inducers, strain DRC39, OD650, 24 h (AID 1178).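 Note: growth measured as culture turbidity by optical density at 650 nm; test concentration not given here.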 Particulars: higher = more signal, called active from +8 up or from −8 down.
The nature of assay [8]: E. coli acrAB mutant growth effects, primary screen, E. coli filamentation inducers, strain DRC39, OD650, 48 h (AID 1179).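 Note: screen aims at cell division blockers that make cells filament.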 The note with it: E. coli DRC39 delta-acrAB growth, higher = more signal, called active from +8 up or from −8 down.
Assay [9] can be described thus: RPMI8226 myeloma cell viability, profiling panel, resazurin fluorescence, basal, 24 h, PK04 Diversity Set (AID 1180).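 Note: RPMI8826 multiple myeloma cell line at 5000 cells per well; test concentration not given here.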 The note with it: higher = more signal.
Assay [10] addresses E3 ubiquitin-protein ligase XIAP (Homo sapiens) (UniProt P98170). Description: XIAP binders, primary screen, biophysical, small-molecule microarray, fluorescence 635 nm (AID 1181).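 Note: score merges 667 nm emission and signal to noise over triplicate slides.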 The note with it: small-molecule microarray binding, higher = more signal.

Active and inactive are the calls of the source. Unless noted, the rule behind the calls is not given here.

Sequence of Dihydroorotate dehydrogenase (quinone), mitochondrial (Plasmodium falciparum (isolate 3D7)) (Q08210 whole entry, looked up): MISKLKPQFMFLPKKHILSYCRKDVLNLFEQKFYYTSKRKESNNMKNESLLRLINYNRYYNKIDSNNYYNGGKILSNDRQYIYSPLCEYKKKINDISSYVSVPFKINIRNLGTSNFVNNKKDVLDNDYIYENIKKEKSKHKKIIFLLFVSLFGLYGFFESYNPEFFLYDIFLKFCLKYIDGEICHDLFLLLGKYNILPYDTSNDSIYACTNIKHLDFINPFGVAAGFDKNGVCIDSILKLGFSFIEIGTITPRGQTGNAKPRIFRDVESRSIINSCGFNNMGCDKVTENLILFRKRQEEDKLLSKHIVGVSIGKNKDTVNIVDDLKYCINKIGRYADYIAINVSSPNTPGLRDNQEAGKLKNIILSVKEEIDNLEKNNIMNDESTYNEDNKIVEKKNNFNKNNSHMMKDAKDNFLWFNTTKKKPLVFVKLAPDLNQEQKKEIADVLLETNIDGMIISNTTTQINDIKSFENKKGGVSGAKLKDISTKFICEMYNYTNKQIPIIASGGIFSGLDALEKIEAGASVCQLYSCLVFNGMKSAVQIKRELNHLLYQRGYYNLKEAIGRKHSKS
Sequence of E3 ubiquitin-protein ligase XIAP (Homo sapiens) (P98170 whole entry, looked up): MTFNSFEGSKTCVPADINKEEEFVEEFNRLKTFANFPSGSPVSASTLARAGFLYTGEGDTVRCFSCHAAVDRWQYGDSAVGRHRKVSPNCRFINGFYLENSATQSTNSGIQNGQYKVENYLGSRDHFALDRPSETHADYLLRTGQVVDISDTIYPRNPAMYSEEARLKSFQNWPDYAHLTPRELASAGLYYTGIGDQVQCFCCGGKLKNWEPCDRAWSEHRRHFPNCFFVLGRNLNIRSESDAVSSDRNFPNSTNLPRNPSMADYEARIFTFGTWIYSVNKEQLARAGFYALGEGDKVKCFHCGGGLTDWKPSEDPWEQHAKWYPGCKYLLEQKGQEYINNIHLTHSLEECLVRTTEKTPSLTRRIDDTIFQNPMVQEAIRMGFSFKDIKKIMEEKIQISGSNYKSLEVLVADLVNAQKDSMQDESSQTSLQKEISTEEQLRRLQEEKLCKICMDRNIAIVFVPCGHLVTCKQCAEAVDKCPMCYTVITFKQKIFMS

Consider `CC(C)=NOC(C)CN1CCCc2nc(C)c(C)cc21` (stereo not given), for which the z-score in assay [1] was -0.249; in assay [2], -0.211 (inactive); in assay [3] it was -0.0014 (inactive); in [5], 0.854 (inactive); in assay [6], -0.0702 (inactive); in [7], 0.0251 (inactive). For the same compound, the z-score was -0.726 (inactive) in [8] and -0.572 in assay [9]. In addition, the composite z-score in assay [4] was 0.787 (inactive); in [10], -0.0676.
For the compound `C#CCCCON=C1C[C@@H](O)[C@@H](O)[C@@H]2[C@@H]3C(=O)N(C4CCCCC4)C(=O)[C@@H]3CC[C@@H]12`, the z-score in [1] is -0.673; in assay [2], -3.17 (inactive); in assay [3] it was -0.0738 (inactive); in assay [5], 0.164 (inactive); in assay [6], -1.88 (inactive); in assay [7], 0.587 (inactive). The z-score in assay [8] was 0.311 (inactive); in [9], 0.321. The composite z-score in assay [4] is -1.65 (inactive); in assay [10], -0.392.
Take `CC(C)CON=C1C[C@@H](O)[C@@H](O)[C@@H]2[C@@H]3C(=O)N([C@@H](C)c4ccccc4)C(=O)[C@@H]3CC[C@@H]12`: the z-score in [1] was -0.161; in [2] it was 0.221 (inactive); in assay [3], -0.827 (inactive); in assay [5], 1.6 (inactive); in [6] it was -0.251 (inactive); in assay [7], -0.286 (inactive). Also, the results for the z-score in assay [8] and in assay [9] were -0.112 (inactive) and -0.534, respectively. In addition, the results for the composite z-score in assay [4] and in [10] were 0.291 (inactive) and 0.209, respectively.
Take `CCOC(=O)CCN1C(=O)[C@H]2[C@H]3[C@H](O)[C@H](O)CC(=NNC(=O)OCc4ccc(OC)cc4)[C@H]3CC[C@H]2C1=O`: the z-score is 0.0785 in assay [1]; -3 (inactive) in assay [2]; -0.451 (inactive) in assay [3]; 1.07 (inactive) in assay [5]; -0.595 (inactive) in assay [6]; -0.653 (inactive) in [7]. The results for the z-score in [8] and in [9] were -0.652 (inactive) and -0.244, respectively. Besides, the figures for the composite z-score in assay [4] and in [10] were 0.0913 (inactive) and 0.12, respectively.
Regarding `C[C@@H]1CC[C@H]2C(=O)OC(Cc3ccccc3)CN2[C@H]1c1ccc(Br)cc1` (stereo not given in full), the z-score in [1] is 0.352; in [2], -3.48 (inactive); in assay [3], 0.417 (inactive); in assay [5], -0.658 (inactive); in assay [6], 0.2 (inactive); in assay [7], 1.06 (inactive). The z-score is 0.485 (inactive) in assay [8] and -0.726 in assay [9]. Moreover, the results for the composite z-score in assay [4] and in assay [10] were 0.637 (inactive) and 0.0299, respectively.
Consider `CO[C@@H]1COC(=O)[C@H](COCc2ccccc2)NC(=O)CC=C[C@@H](C)[C@H](OC)COC(=O)[C@@H](C)NC(=O)CC=C[C@H]1C`, for which the z-score in assay [1] was 0.532; in assay [2], -1.01 (inactive); in [3], -2.05 (inactive); in [5], -0.908 (inactive); in assay [6], 0.496 (inactive); in assay [7], 1.4 (inactive). Moreover, the z-score in [8] was 0.287 (inactive); in assay [9], -0.795. In addition, the composite z-score in assay [4] is 0.262 (inactive); in assay [10], -0.0939.
Turning to `C[C@]12CCC3c4ccc(OCC5CO5)cc4CCC3C1CC[C@@H]2O` (stereo not given in full), the z-score in [1] was 0.689; in [2], -3.59 (inactive); in [3], 0.383 (inactive); in assay [5], 0.52 (inactive); in [6] it was 1.27 (inactive); in assay [7], -0.424 (inactive). For the same compound, the z-score in [8] was -0.431 (inactive); in assay [9], 1.68. The figures for the composite z-score in assay [4] and in assay [10] were -0.187 (inactive) and -0.148, respectively.
Take `C=CC[C@@H]1C=C[C@H](ON=C2C[C@@H](O)[C@@H](O)[C@@H]3[C@@H]4C(=O)N(CC)C(=O)[C@@H]4CC[C@@H]23)[C@@H](CO)O1`: the z-score in assay [1] was -1.05; in assay [2], -0.099 (inactive); in assay [3], -0.415 (inactive); in assay [5], -0.0781 (inactive); in assay [6] it was -0.466 (inactive); in assay [7], -0.939 (inactive). Moreover, the z-score was -1.5 (inactive) in assay [8] and -0.216 in assay [9]. In addition, the composite z-score was -2.18 (inactive) in assay [4] and -0.289 in [10].
Take `CC(C)=NO[C@@H](C)c1cn([C@H](CO)Cc2ccccc2)nn1`: the z-score is -1.27 in assay [1]; -1.16 (inactive) in [2]; -0.597 (inactive) in assay [3]; 0.0889 (inactive) in assay [5]; -2.2 (inactive) in assay [6]; 0.0116 (inactive) in [7]. For the same compound, the z-score in assay [8] is -1.77 (inactive); in assay [9], -1.18. Besides, the composite z-score in assay [4] is -1.44 (inactive); in assay [10], 0.314.
Regarding `CC(CCN1CCCc2nc(C)c(C)cc21)=NO[C@@H](C)c1cn([C@H](CO)Cc2ccccc2)nn1`, the z-score in [1] is -0.333; in assay [2], 0.472 (inactive); in assay [3] it was 0.0688 (inactive); in assay [5] it was -0.725 (inactive); in assay [6], 0.792 (inactive); in assay [7], 0.851 (inactive). The figures for the z-score in assay [8] and in assay [9] were 0.961 (inactive) and -0.789, respectively. Besides, the composite z-score in assay [4] was -1.1 (inactive); in [10], 0.115.
For the compound `CCOC(=O)[C@H](CC(C)C)NC(=O)CCC1CC(OC(=O)NCc2ccc3c(c2)OCO3)CC2(CCCC(COC(=O)NCCC(C)C)O2)O1` (stereo not given in full), the z-score in [1] is 0.54; in assay [2] it was -0.214 (inactive); in assay [3], 1.03 (inactive); in assay [5], 0.462 (inactive); in [6], 0.175 (inactive); in [7] it was 1 (inactive). Further, the z-score in assay [8] was -0.0965 (inactive); in assay [9], 0.497. The composite z-score is 0.126 (inactive) in assay [4] and 0.0065 in assay [10].
Turning to `CCOC(=O)[C@H](Cc1ccccc1)NC(=O)CCC1CC(OC(=O)NCc2cccc3ccccc23)CC2(CCCC(COC(=O)NCC3CCCCC3)O2)O1` (stereo not given in full), the z-score in assay [1] is 1.21; in [2], -0.424 (inactive); in [3] it was 1.43 (inactive); in assay [5], 0.143 (inactive); in assay [6] it was -0.104 (inactive); in assay [7], -0.475 (inactive). Besides, the z-score was 0.481 (inactive) in assay [8] and 0.0833 in [9]. In addition, the composite z-score in assay [4] is -0.105 (inactive); in assay [10], 0.0424.
